The results in this text go back to PubChem BioAssay (NCI).

About 79,000 compounds went through this panel and 15% of them were active in at least one assay; those are over-represented in the sample as a whole. Values without a mark were called inactive. Active and inactive are the calls of the source. Cut-off read from the data, not from the text of the source: active = growth inhibition above about 70%; inactive = the rest.

Test [1] in a line: NCI Yeast Anticancer Drug Screen. Data for the rad50 strain (AID 155).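 Note: 0% = growth of vehicle-only cultures of the same strain.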 The settings on record: S. cerevisiae rad50 strain growth inhibition, hits give high values. Summed up: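 Growth of the mutant yeast was measured after compound exposure and referenced to vehicle-treated cultures.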
Test [2] can be described thus: NCI Yeast Anticancer Drug Screen. Data for the mec2-1 strain (AID 157). The settings on record: S. cerevisiae mec2-1 strain, hits give high values. Summed up: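 Yeast mec2-1 mutant treated with compound. Readout: growth inhibition vs vehicle controls.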
Test [3] can be described thus: NCI Yeast Anticancer Drug Screen. Data for the sgs1 mgt1 strain (AID 161).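 Note: 0% = growth of cultures given vehicle only.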 The settings on record: S. cerevisiae sgs1 mgt1 strain, hits give high values. Summed up:
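Test agents were incubated with a DNA-repair-mutant yeast strain. Growth was then read and compared against vehicle-treated controls.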

A short description of test [4]: NCI Yeast Anticancer Drug Screen. Data for the cln2 rad14 strain (AID 165).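 Note: 0% = growth equal to vehicle treated cultures.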 The following applies: S. cerevisiae cln2 rad14 strain, hits give high values. The method in brief: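 cln2 rad14 yeast strain; compound exposure; growth inhibition read vs vehicle controls.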
Test [5] is described as follows: NCI Yeast Anticancer Drug Screen. Data for the bub3 strain (AID 167). The following applies: S. cerevisiae bub3 mutant strain, hits give high values. The method in brief:
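Whole-cell yeast assay. The mutant strain was incubated with compounds, and growth inhibition was determined by comparison with vehicle-treated cells.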

Test [6] is described as follows: NCI Yeast Anticancer Drug Screen. Data for the mlh1 rad18 strain (AID 175). The settings on record: S. cerevisiae mlh1 rad18 strain growth inhibition, hits give high values. Summed up:
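Yeast w/ defined DNA-repair lesions; compound exposure; growth vs vehicle controls → % inhibition.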

[7] abbreviates: at 5.0 µM (retest, dose inferred, filed as 0.5).
Where [8] appears, read: at 50.0 µM (retest, dose inferred, filed as 5.0).

Regarding `CCN(CC)CCSCCCNc1cc(C)nc2c1ccc1c2ccc2c(NCCCSCCN(CC)CC)cc(C)nc21`, the growth inhibition in test [1] (setting [7]) was 5%; in test [1] (setting [8]), 92% (active); in test [1] (at 50.0 µM) it was 97.3% (active); in test [2] (setting [7]) it was 3%; in test [2] (setting [8]), 70% (active); in test [2] (at 50.0 µM), 97.4% (active). Further, the growth inhibition was -2% in test [3] (setting [7]); 49% in test [3] (setting [8]); 97.8% (active) in test [3] (at 50.0 µM); -3% in test [4] (setting [7]); 42% in test [4] (setting [8]); 72.5% (active) in test [4] (at 50.0 µM). Moreover, the growth inhibition in test [5] (setting [7]) was 4%; in test [5] (setting [8]), 67%; in test [5] (at 50.0 µM), 94.4% (active); in test [6] (setting [7]), 8%; in test [6] (setting [8]), 94% (active); in test [6] (at 50.0 µM), 95.8% (active).

For `NC(=S)NNc1c([N+](=O)[O-])cnn(-c2ccccc2)c1=O`, the growth inhibition is 18% in test [1] (setting [7]); 30% in test [1] (setting [8]); 3.85% in test [1] (at 50.0 µM); -28% in test [2] (setting [7]); 3% in test [2] (setting [8]); 3.05% in test [2] (at 50.0 µM). For the same molecule, the growth inhibition in test [3] (setting [7]) is -27%; in test [3] (setting [8]), -13%; in test [3] (at 50.0 µM), 9.7%; in test [4] (setting [7]), -9%; in test [4] (setting [8]), 16%; in test [4] (at 50.0 µM) it was 20.3%. Further, the growth inhibition was -19% in test [5] (setting [7]); 21% in test [5] (setting [8]); -4.75% in test [5] (at 50.0 µM); -22% in test [6] (setting [7]); -25% in test [6] (setting [8]); 71.2% (active) in test [6] (at 50.0 µM).

As to `CCOC(=O)n1c2ccccc2c(=O)n1CCO`, the growth inhibition in test [1] (setting [7]) is -23%; in test [1] (setting [8]), -15%; in test [1] (at 50.0 µM) it was 97.5% (active); in test [2] (setting [7]), -16%; in test [2] (setting [8]), -19%; in test [2] (at 50.0 µM), 98.9% (active). The growth inhibition in test [3] (setting [7]) was -19%; in test [3] (setting [8]), -12%; in test [3] (at 50.0 µM) it was 87.7% (active); in test [4] (setting [7]), -32%; in test [4] (setting [8]), -18%; in test [4] (at 50.0 µM), 43.2%. Further, the growth inhibition was -28% in test [5] (setting [7]); -11% in test [5] (setting [8]); 97.3% (active) in test [5] (at 50.0 µM); -33% in test [6] (setting [7]); -11% in test [6] (setting [8]); 50% in test [6] (at 50.0 µM).

Turning to `Cc1ccc(/C=C/C(=O)/C=C/c2ccc(C)o2)o1`, the growth inhibition in test [1] (setting [7]) is 50%; in test [1] (setting [8]), 97% (active); in test [1] (at 50.0 µM), 65.8%; in test [2] (setting [7]), 45%; in test [2] (setting [8]), 99% (active); in test [2] (at 50.0 µM) it was 71.3% (active). Besides, the growth inhibition was 49% in test [3] (setting [7]); 97% (active) in test [3] (setting [8]); 75% (active) in test [3] (at 50.0 µM); 42% in test [4] (setting [7]); 81% (active) in test [4] (setting [8]); 39% in test [4] (at 50.0 µM). The growth inhibition was 47% in test [5] (setting [7]); 68% in test [5] (setting [8]); 75% (active) in test [5] (at 50.0 µM); 62% in test [6] (setting [7]); 98% (active) in test [6] (setting [8]); 92.4% (active) in test [6] (at 50.0 µM).

With `O=C(Nc1ccccc1[N+](=O)[O-])/C(=N/Nc1cccc(Cl)c1)c1c(O)c2ccccc2oc1=O`, the growth inhibition in test [1] (setting [7]) was 29%; in test [1] (setting [8]) it was 29%; in test [1] (at 50.0 µM) it was 87.1% (active); in test [2] (setting [7]), 36%; in test [2] (setting [8]) it was 36%; in test [2] (at 50.0 µM), 79.5% (active). The growth inhibition is 35% in test [3] (setting [7]); 35% in test [3] (setting [8]); 89.5% (active) in test [3] (at 50.0 µM); 11% in test [4] (setting [7]); 11% in test [4] (setting [8]); 43.2% in test [4] (at 50.0 µM). Also, the growth inhibition is 27% in test [5] (setting [7]); 27% in test [5] (setting [8]); 78.8% (active) in test [5] (at 50.0 µM); 44% in test [6] (setting [7]); 44% in test [6] (setting [8]); 70% (active) in test [6] (at 50.0 µM).

In the case of `NC(Cc1ccc(O)cc1O)C(=O)O` (stereo not given), the growth inhibition was 0% in test [1] (setting [7]); 2% in test [1] (setting [8]); 7.7% in test [1] (at 50.0 µM); 0% in test [2] (setting [7]); -1% in test [2] (setting [8]); 31% in test [2] (at 50.0 µM). Further, the growth inhibition is -1% in test [3] (setting [7]); -4% in test [3] (setting [8]); -7% in test [3] (at 50.0 µM); 2% in test [4] (setting [7]); -2% in test [4] (setting [8]); 74.9% (active) in test [4] (at 50.0 µM). For the same molecule, the growth inhibition is 5% in test [5] (setting [7]); -4% in test [5] (setting [8]); 3.55% in test [5] (at 50.0 µM); -1% in test [6] (setting [7]); -1% in test [6] (setting [8]); 16.4% in test [6] (at 50.0 µM).

Take `COc1ccccc1Nc1nc(SC)ncc1SC`: the growth inhibition in test [1] (setting [7]) is -4%; in test [1] (setting [8]) it was 91% (active); in test [1] (at 50.0 µM), 95.1% (active); in test [2] (setting [7]), -12%; in test [2] (setting [8]), 75% (active); in test [2] (at 50.0 µM), 96.4% (active). In addition, the growth inhibition in test [3] (setting [7]) is -5%; in test [3] (setting [8]), 69%; in test [3] (at 50.0 µM), 94% (active); in test [4] (setting [7]) it was -8%; in test [4] (setting [8]) it was 30%; in test [4] (at 50.0 µM), 41.9%. The growth inhibition in test [5] (setting [7]) is 1%; in test [5] (setting [8]) it was 93% (active); in test [5] (at 50.0 µM), 98% (active); in test [6] (setting [7]), -6%; in test [6] (setting [8]), 82% (active); in test [6] (at 50.0 µM), 92.2% (active).

Consider `Cc1cc(-c2ccc(O)c(C)c2)ccc1O`, for which the growth inhibition in test [1] (setting [7]) is 13%; in test [1] (setting [8]), 94% (active); in test [1] (at 50.0 µM), 83% (active); in test [2] (setting [7]), -15%; in test [2] (setting [8]) it was 74% (active); in test [2] (at 50.0 µM), 57.4%. Besides, the growth inhibition in test [3] (setting [7]) is 0%; in test [3] (setting [8]) it was 78% (active); in test [3] (at 50.0 µM) it was 74.6% (active); in test [4] (setting [7]), 5%; in test [4] (setting [8]), 60%; in test [4] (at 50.0 µM), 51.8%. Further, the growth inhibition in test [5] (setting [7]) is 23%; in test [5] (setting [8]) it was 98% (active); in test [5] (at 50.0 µM) it was 72.5% (active); in test [6] (setting [7]), 8%; in test [6] (setting [8]), 91% (active); in test [6] (at 50.0 µM), 71.5% (active).

With `Clc1ncccc1-n1cccc1/C=N\N=C/c1cccn1-c1cccnc1Cl`, the growth inhibition was 5% in test [1] (setting [7]); 98% (active) in test [1] (setting [8]); 7.25% in test [1] (at 50.0 µM); 5% in test [2] (setting [7]); 98% (active) in test [2] (setting [8]); 6.3% in test [2] (at 50.0 µM). Besides, the growth inhibition in test [3] (setting [7]) is 8%; in test [3] (setting [8]) it was 94% (active); in test [3] (at 50.0 µM), -10.6%; in test [4] (setting [7]), 4%; in test [4] (setting [8]) it was 93% (active); in test [4] (at 50.0 µM), 30.4%. Besides, the growth inhibition was 6% in test [5] (setting [7]); 97% (active) in test [5] (setting [8]); -4.95% in test [5] (at 50.0 µM); -1% in test [6] (setting [7]); 99% (active) in test [6] (setting [8]); 21.7% in test [6] (at 50.0 µM).

With `CC(=O)N(N)c1ccccc1`, the growth inhibition is 8% in test [1] (setting [7]); 56% in test [1] (setting [8]); 57.5% in test [1] (at 50.0 µM); 0% in test [2] (setting [7]); 42% in test [2] (setting [8]); 32.2% in test [2] (at 50.0 µM). The growth inhibition is 4% in test [3] (setting [7]); 53% in test [3] (setting [8]); 33.3% in test [3] (at 50.0 µM); 4% in test [4] (setting [7]); 51% in test [4] (setting [8]); 57.7% in test [4] (at 50.0 µM). Moreover, the growth inhibition in test [5] (setting [7]) is 7%; in test [5] (setting [8]), 77% (active); in test [5] (at 50.0 µM), 87.8% (active); in test [6] (setting [7]) it was 20%; in test [6] (setting [8]) it was 87% (active); in test [6] (at 50.0 µM) it was 88.4% (active).
